Results reported in ChEMBL document CHEMBL4513216, “Probing the Open Global Health Chemical Diversity Library for Multistage-Active Starting Points for Next-Generation Antimalarials” (ACS Infect Dis, 2020).
Hit rate of the full screen: of about 69,000 compounds, about 8,600 (12%) showed an effect of 50% or more. This is one part of a sample in which strong results are shown more often than they occur.

What follows are compounds tested on Plasmodium berghei (assay: Screen against P. berghei liver stage (PbLuc), transformed with Luciferase, at 10uM). Settings: tested at 10 uM.
Assay type: functional, HepG2
With `O=C(Cc1cccs1)N1Cc2nc(COCC3CC3)oc2C1` the INHIBITION was 18.6%. `O=C1N(CC2CC2)CCCC1(O)CN1CCc2[nH]ncc2C1` (stereo not drawn) gave an INHIBITION of 79.1%. For `O=c1[nH]ccn1CCCN1CC=C(c2cnn(-c3ccccc3)c2)CC1`, the INHIBITION was -95.3%. `CN(C)CCN1CCC2(CCN(C(=O)c3cccnc3)CC2)C1=O` showed an INHIBITION of -23.3%. `O=C(c1ccc(N2CCCC2)nc1)N1CCCC(c2nccs2)C1` (stereo not drawn) showed an INHIBITION of 17.2%. Work on `CCc1c(C(=O)NC2CCS(=O)(=O)C2)cnn1-c1ccc(C)cc1` (stereo not drawn) yielded an INHIBITION of -17%. In the case of `CC(C)N1CC(NC(=O)c2ccc(Cl)s2)CC1=O` (stereo not drawn), the INHIBITION is reported as 83.8%. For `CC(=O)N(Cc1ncc(C(C)C)o1)C1CCN(CCn2cncn2)C1` (stereo not drawn), the INHIBITION was -13.2335%. In the case of `c1cnc(N2C[C@@H]3COC[C@]3(COCC3CCCC3)C2)nc1`, the INHIBITION is reported as 15.4%. In the case of `FC(F)(F)c1ccnc(N2CCCN(Cc3ccccn3)CC2)n1`, the INHIBITION is reported as -1.7%. For `Cc1noc(C(C)N2CCN(c3ncnc4sccc34)CC2)n1` (stereo not drawn), the INHIBITION was 68.8%. Work on `O=C(Cc1cnc(-c2c(Cl)cccc2Cl)s1)N1CCOCC1` yielded an INHIBITION of 19.3%. In the case of `CCN1CCN(CC(O)c2ccc(OC(F)(F)F)cc2)CC1` (stereo not drawn), the INHIBITION is reported as 56.1%. `CC(C)c1ncc(-c2cc(C3CCC3)nc(N)c2C#N)cn1` gave an INHIBITION of 62.6%. For `Cc1ccc(-c2ncc(C(=O)NCCS(N)(=O)=O)s2)c(C)c1`, the INHIBITION was -37.3%. `CCOCC(=O)N1Cc2nccn2CC(CN(C)C)C1` (stereo not drawn) was tested, and the INHIBITION was -7.7%. For `O=S(=O)(CCCN1CCc2c(ncn2C2CC2)C1)c1ccccc1`, the INHIBITION was -27.5%. Work on `O=C(CN1CCOC(Cn2cccn2)C1)NCCc1cccs1` (stereo not drawn) yielded an INHIBITION of 6.49%. With `CNC(=O)C1(c2cnccn2)CCCN1C(=O)c1ccccc1F` (stereo not drawn) the INHIBITION was 13.5%. For `c1ccc(OCCCN2CCN(c3ccc4nncn4n3)CC2)cc1`, the INHIBITION was 86.1%. `O=C(COc1ccc(Cl)cc1)N1CCOCC1c1ncon1` (stereo not drawn) showed an INHIBITION of 55.4%. `CC(C)(C)c1nc(CN(Cc2ccccc2Cl)C2CCCC2)no1` was tested, and the INHIBITION was 9.35%. With `Cc1n[nH]c(C2CN(CC(=O)NCc3sccc3C)CCO2)n1` (stereo not drawn) the INHIBITION was -7.36%. `COc1ccc(Cl)c(NCC(=O)NCC(=O)N2CCCC2)c1` showed an INHIBITION of 24.1%. `CC(C)CN1CC[C@H]2OCC[C@@H](C(=O)N3CCCO3)[C@@H]2C1` was tested, and the INHIBITION was 47.9%. With `CN1CCCc2cc(-c3cncn3CCNC3CCS(=O)(=O)C3)ccc21` (stereo not drawn) the INHIBITION was 32.3%. `CCc1nnsc1C(=O)NCc1nnc2n1CCCCC2` gave an INHIBITION of 41.4%. Work on `Cc1nnc2ccc(N3CCC4(CCOC4)C3)nn12` (stereo not drawn) yielded an INHIBITION of 9%. Work on `CC(=O)NCCn1ccc(-c2ccccn2)n1` yielded an INHIBITION of -13%. Work on `CCC1=N[C@@]2(CC[C@@H]3CN(Cc4ccccc4C)C[C@@H]32)C(=O)N1` yielded an INHIBITION of 37.8%. `CCN(CCn1cccn1)Cc1nc(-c2ccc(F)cc2)oc1C` was tested, and the INHIBITION was 62.4%. For `Cc1nc(C2CCCNC2)nc2c1CCCN2Cc1ccccn1` (stereo not drawn), the INHIBITION was 11.8%. `COc1ccc(C(=O)CN(C2=NCCCCC2)c2ccccc2)cc1` gave an INHIBITION of 20.1%. `COc1nn(C)cc1C(=O)NCC1(O)CCOCC1` was tested, and the INHIBITION was 15.7%. In the case of `CCN(CC)Cc1ccc(C(=O)N2CCCC2c2cnn(C)c2)o1` (stereo not drawn), the INHIBITION is reported as 57%. Compound `CC(C(=O)Nc1ccc(N2CCCC2)nc1)n1cncn1` (stereo not drawn) has an INHIBITION of 56.1%. `Cn1cc(CN2CCCC23CCN(C(=O)c2ccccn2)CC3)cn1` was tested, and the INHIBITION was -17.1%. `OC(c1cccs1)C1CCN(c2ncccn2)CC1` (stereo not drawn) was tested, and the INHIBITION was 48%. `CC(=O)NCCCn1ncc2c(C)cccc21` showed an INHIBITION of 35.8%. `O=C1Nc2ccccc2CNC12CCN(CC1CC1)CC2` gave an INHIBITION of 20.1%. `CN1CCOCC2(CCCN(C(=O)c3ccccc3F)C2)C1` (stereo not drawn) showed an INHIBITION of 34.6%. In the case of `CC(C)n1nc(CN2CCCCC2)c2c1CN(C(=O)c1ccno1)C2`, the INHIBITION is reported as 26.5%. Compound `CC(C)Oc1ncccc1CNC(=O)Nc1ccccn1` has an INHIBITION of -17.6%. `Cc1cc(C(=O)NCCc2c(C)nn(C)c2C)nc(N2CCCCC2)n1` was tested, and the INHIBITION was -10.5%. `COC[C@@]12CCO[C@@H]1CCN(C(=O)C1CC(F)(F)C1)C2` showed an INHIBITION of 94.6%. `O=C(NCCN1CCCCC1CO)c1cc(-c2ccccc2)on1` (stereo not drawn) showed an INHIBITION of -7.81%. With `Cc1c(-c2ccccc2)nc2c(c(C)c(C)n2CCN(C)C)c1N` the INHIBITION was -19.4%. In the case of `CCCC(=O)NC(C)c1nnc2n1CCC2` (stereo not drawn), the INHIBITION is reported as 3.73%. Work on `CCC1CCCCN1CCNC(=O)N1CCN(Cc2ccon2)CC1` (stereo not drawn) yielded an INHIBITION of 50.8%. In the case of `COc1ccc(NC(=O)c2cccc(CN3CCCC3C)c2)cc1OC` (stereo not drawn), the INHIBITION is reported as 42.6%. `CCc1csc(C2CCCN(C(=O)COc3cc(C)on3)C2)n1` (stereo not drawn) gave an INHIBITION of 46.2%. In the case of `O=C(c1ccc(C2CCCO2)s1)N1CCOCC1` (stereo not drawn), the INHIBITION is reported as -48.4%. Compound `CCOC(C)C(=O)Nc1ccc(Sc2nncn2C)c(Cl)c1` (stereo not drawn) has an INHIBITION of 64.4%. Compound `O=S(=O)(CCOc1ccc(F)cc1)Nc1cnn(CC(F)F)c1` has an INHIBITION of -6.85%. `O=C(NCCn1ccnc1)N1CCCC1c1cccs1` (stereo not drawn) showed an INHIBITION of 7.333%. With `CN1CCC(CCNC(=O)N2CCN(Cc3ccon3)CC2)CC1` the INHIBITION was 23.5%. In the case of `CCS(=O)(=O)N1CCOC2(CCCN(c3cnccn3)C2)C1` (stereo not drawn), the INHIBITION is reported as -7.59%. `CN(Cc1nnn(CC2CCC2)n1)C(=O)c1ccccc1` was tested, and the INHIBITION was -19.1%. For `CC(C)N(C)Cc1cncc2c1CCN(C1CCOCC1)C2`, the INHIBITION was 25.6%. With `Cc1ccccc1CN1CCC(c2nn(CCN)c3nccnc23)C1` (stereo not drawn) the INHIBITION was 43.6%. Compound `CC(c1cccc(Cl)c1)N(C)Cc1nc2c(cnn2C)c(=O)[nH]1` (stereo not drawn) has an INHIBITION of 15.32%. `Cc1nnc(N2C[C@H](OCc3ccncc3)[C@H]3OCCC[C@H]32)s1` was tested, and the INHIBITION was 19.5%. In the case of `CC(O)(CNS(=O)(=O)Cc1ccon1)c1ccsc1` (stereo not drawn), the INHIBITION is reported as 1.98%. `CC(=O)N(C)Cc1ccccc1NC(=O)c1ccccc1C` was tested, and the INHIBITION was -19.55%. Compound `Cc1ccccc1C(=O)NC[C@@H]1CCN(C(=O)c2cccn2C)C[C@H]1O` has an INHIBITION of 17.4%. Work on `CCOC(=O)CN1CCC2(CCCN(CCOc3ccccc3)C2)C1` (stereo not drawn) yielded an INHIBITION of 21.1%. For `O=C(NCCNc1ncccn1)c1scnc1Cl`, the INHIBITION was 11.9%. `CN(C)S(=O)(=O)N1CC(c2nc(N)ncc2-c2ccc(F)cc2)C1` was tested, and the INHIBITION was -20.6%. With `CN1C(=O)C2(CCN(c3ncccc3C(=O)O)CC2)c2ccccc21` the INHIBITION was -20.6%. `Cc1cccc(CC(=O)NC2CCN(C(=O)NC(C)(C)C)CC2)c1` showed an INHIBITION of -38.4%. `Cc1cnn(CC2CN(CC(=O)Nc3cc(C)on3)CCO2)c1` (stereo not drawn) was tested, and the INHIBITION was 16.85%. For `Cc1noc([C@H]2C[C@@H]3CCN(c4nnc(C)s4)C[C@H]3O2)n1`, the INHIBITION was 39.5%. In the case of `Cc1cc(C(N)=O)nc(C2(C)CCCN2Cc2cnn(C)c2)n1` (stereo not drawn), the INHIBITION is reported as 18.3%. With `Cc1cc(C)n(-c2ccc(CNCc3ccc(F)c(F)c3)cn2)n1` the INHIBITION was 13.05%. In the case of `CCN(CC)C(=O)CCCNC(=O)c1csc(NC2CC2)n1`, the INHIBITION is reported as 28%. In the case of `Cc1cc2nc(C3CCCCC3)c(-c3ccnc(NCCO)n3)cn2n1`, the INHIBITION is reported as 20.4%. For `OC1(Cn2ccc3ccncc32)CCN(Cc2ccccn2)CC1`, the INHIBITION was 37%. Work on `COc1ccc2c(c1)C(C(=O)N(C)CCCc1cnn(C)c1)CC(=O)N2` (stereo not drawn) yielded an INHIBITION of 55.4%. `O=C(COc1ccccc1)NCC1CC1` showed an INHIBITION of 3.63%. With `O=C(NC1CC1)[C@H]1CC[C@@H]2[C@@H](CCN2Cc2ccsc2)O1` the INHIBITION was 20.9%. `CCCS(=O)(=O)N1CCc2c(COCC)cncc2C1` gave an INHIBITION of 33%. `CCc1nc(CN(C(C)=O)C2CCN(Cc3ccccc3F)C2)no1` (stereo not drawn) was tested, and the INHIBITION was -11.4%. With `CN1CC[C@]2(CN(CC3CCOC3)C[C@H]2c2ccccc2)C1=O` (stereo partly drawn) the INHIBITION was 57.3%. Work on `CC(c1nccs1)n1cc(-c2cc(CN3CCCCC3)cs2)nn1` (stereo not drawn) yielded an INHIBITION of 21.5%. `O=c1ccc2c(n1CC1CCOCC1)CCN(Cc1ccoc1)CC2` was tested, and the INHIBITION was 5.41%. `Cc1nccn1-c1ccc(NC(=O)C2CCCN2Cc2c[nH]cn2)cc1` (stereo not drawn) showed an INHIBITION of 36.2%. `O=C1NCCN1C1CCN(Cc2coc(-c3ccccc3)n2)CC1` gave an INHIBITION of 33.3%. Work on `Cc1cccc(NC(=O)c2nn(C3CCS(=O)(=O)C3)c3c2CCCC3)n1` (stereo not drawn) yielded an INHIBITION of 30.8%. Work on `Cc1nccn1-c1cccc(C2CCCN(C3CCCC3)C2)n1` (stereo not drawn) yielded an INHIBITION of 36.7%. `Cc1cc(N(C)CC2COc3ccccc3O2)nc(N)n1` (stereo not drawn) showed an INHIBITION of 80.1%. With `CSc1ncccc1C(=O)N1C[C@@H]2CC[C@H]1CN(CC(=O)N(C)C)C2` the INHIBITION was 22.8%. `COCC(NC1CCN(CC(C)C)CC1)c1ccnn1C` (stereo not drawn) showed an INHIBITION of -1.49%. Compound `CN(CCCc1cnn(C)c1)C(=O)C1CCN(C(=O)C2CCC2)CC1` has an INHIBITION of 38.7%. In the case of `CCN(C(=O)CN1CCn2c(nnc2C2CC2)C1)C1=CCCCC1`, the INHIBITION is reported as 51.2%. `c1csc(CN2CCCC3(COCCN(c4cnccn4)C3)C2)c1` (stereo not drawn) showed an INHIBITION of 18.3%. With `COc1ccc(CN(C)C(=O)NC(C)c2nncn2C)cc1F` (stereo not drawn) the INHIBITION was -24.7%. `COCC(=O)N1CCC(Cc2nccnc2-c2c(C)n[nH]c2C)C1` (stereo not drawn) gave an INHIBITION of 17.4%. `Cc1nnsc1C(=O)NCC1CCN(c2ccccn2)CC1` was tested, and the INHIBITION was 14.6%. `CCC/C=C/c1ccc(CN2CCCC2)cn1` was tested, and the INHIBITION was -4.51%. `Cc1ccccc1-c1cncc(C2CCN(CCO)CC2)n1` was tested, and the INHIBITION was 38.2%. `CC(C)N(C)C(=O)c1ccc(CNc2cncc(Cl)n2)cc1` was tested, and the INHIBITION was 32.9%. Compound `CC(C)n1ccc(CN2CCOC(CNc3cccnn3)C2)n1` (stereo not drawn) has an INHIBITION of -31.5%. In the case of `CCOCC(O)CN1CCN(C(=O)Cc2ccc3c(c2)CCC3)CC1` (stereo not drawn), the INHIBITION is reported as 51.5%.
